Inconclusive results are not listed. Entries that show only a call come without a potency. A number with no mark means an inactive call. Activity calls are given as the source filed them. Calls follow the shape of the dose curve; as a rule, active = well fitted cell-killing curve with a large enough effect in the repeat runs; inconclusive = weak or mixed curves, or effect the other way; inactive = flat fitted curve, though single readings scatter.
Test: qHTS assay to identify small molecule that activate the aryl hydrocarbon receptor (AhR) signaling pathway - cell viability counter screen (AID 743086); also: nearly all actives have a fitted effect of over 45% in size;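 as to viability change, negative = cytotoxic: HepG2 liver cells carrying the AhR DRE luciferase reporter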
Settings: HepG2-AhR-luc viability, CellTiter-Fluor, 24 h; series mostly up to 70.3 µM
Description: U.S. Tox21 Program National Center for Advancing Translational Sciences [NCATS] NIH Chemical Genomics Center [NCGC] U.S. Environmental Protection Agency [EPA] National Institutes of Environmental Health Sciences [NIEHS] National Toxicology Program [NTP] U.S. Food and Drug Administration [FDA] Tox21 Assay overview: The Aryl hydrocarbon Receptor (AhR), a member of the family of basic helix-loop-helix transcription factors, is crucial to adaptive responses to environmental changes. AhR mediates cellular responses to environmental pollutants such as aromatic hydrocarbons through induction of phase I and II enzymes but also interacts with other nuclear receptor signaling pathways A cell based HepG2-AhR-luc assay (HG2L7.5c1 cell line, developed by Dr. Michael S. Denison, University of California at Davis) was used to assess the activation of AhR. HepG2 (human hepatocellular carcinoma) cells were stably transfected with an Ah receptor-responsive firefly luciferase reporter gene plasmid containing 20 dioxin responsive elements and luciferase reporter gene. Increased luciferase activity can be used to identify the compounds that induce AhR activation. The cytotoxicity of the compounds screened against the HepG2-AhR-luc cell line was tested in parallel by measuring the cell viability using CellTiter-Fluor assay in the same wells.
Tox21 Assay Protocol Summary: 4000 cells in 5 uL/well were dispensed into white wall/solid bottom 1536-well plates using a Multidrop Combi (Thermo Fisher Scientific Inc., Waltham, MA) dispenser. After the assay plates were incubated at 37C for 5 h, 23 nL of compound or DMSO vehicle was transferred to the assay plates by a pintool station (Kalypsys, San Diego, CA). The plates were incubated at 37C for 24 hr. For cell viability measurement, 1 ul/well of CellTiter-Fluor reagent (Promega, Madison, WI) was added into the assay plates using a Flying Reagent Dispenser (FRD) (Aurora Discovery, CA),and then the assay plates were incubated at 37C for 30 min. The fluorescence intensity in the plates was measured using a ViewLux plate reader (PerkinElmer, Shelton, CT), followed by the addition of 4 uL of ONE-Glo Luciferase Assay reagent (Promega) using an FRD (Aurora Discovery). After the assay plates were incubated at room temperature for 30 min, luminescence intensity was measured using a ViewLux plate reader (Perkin Elmer).
For `CC(Cc1ccc(OCC(=O)O)cc1)NCC(O)c1csc(C(F)(F)F)n1` (stereo not given), the Potency was “inactive”.
With `CC(C)NCC(O)c1ccccc1Cl` (stereo not given) the Potency was “inactive”.
For `CNC(=O)CSP(=O)(OC)OC`, the Potency was “inactive”.
In the case of `O=[N+]([O-])c1ccc(Cl)c(Cl)c1Cl`, the Potency is reported as “inactive”.
In the case of `COCCC#N`, the Potency is reported as “inactive”.
For `CCN1CCC2(CC1)COc1cc3c(cc12)N(C(=O)c1ccc(-c2ccc(-c4nnc(C)o4)cc2C)cc1)CC3`, the Potency was 28.3 µM (active).
With `CCOP(=S)(OCC)Oc1cc(C)nc(N(CC)CC)n1` the Potency was “inactive”.
For `CCCCn1cc[n+](C)c1` (tested in a mixture with another compound), the Potency was “inactive”.
For `COc1ccc2[nH]cc(CCN(C(C)C)C(C)C)c2c1`, the Potency was “inactive”.
In the case of `CN1C(=O)[C@@H](NC(=O)c2cc3ccccc3[nH]2)N=C(c2ccccc2)c2ccccc21`, the Potency is reported as “inactive”.
For `O=S(=O)(O)F`, the Potency was “inactive”.
With `CCNc1nc(NC(C)C(C)C)nc(SC)n1` (stereo not given) the Potency was “inactive”.
For `CCCCCCCc1ccc(O)cc1`, the Potency was “inactive”.
In the case of `CCC(C)Nc1c([N+](=O)[O-])cc(C(C)(C)C)cc1[N+](=O)[O-]` (stereo not given), the Potency is reported as “inactive”.
With `CC(Cc1ccc2c(c1)OCO2)NO` (stereo not given) the Potency was “inactive”.
For `C=CCBr`, the Potency was “inactive”.
With `COC(=O)C(C)N(C(=O)c1ccco1)c1c(C)cccc1C` (stereo not given) the Potency was “inactive”.
In the case of `CCOC(=O)CCN(SN(C)C(=O)Oc1cccc2c1OC(C)(C)C2)C(C)C`, the Potency is reported as “inactive”.
`CC(=O)[O-].CC(=O)[O-].CC(=O)[O-].[Sb+3]` gave a viability change, negative = cytotoxic of 5.29% [at 8.47 µM].
For `O=C(NC(=O)c1ccccc1Cl)Nc1ccc(OC(F)(F)F)cc1`, the Potency was “inactive”.
In the case of `COP(=O)(OC)Oc1ccc([N+](=O)[O-])cc1`, the Potency is reported as “inactive”.
In the case of `CCC1COC(Cn2cncn2)(c2ccc(Cl)cc2Cl)O1` (stereo not given), the Potency is reported as “inactive”.
With `Clc1ccc(C(c2ccc(Cl)cc2)C(Cl)Cl)cc1` the Potency was “inactive”.
With `CCCCCCC[CH2][Sn]([Cl])([Cl])[CH2]CCCCCCC` the Potency was “inactive”.
With `CCOC(=O)Cc1ccccc1` the Potency was “inactive”.
In the case of `O.O.O.O.O.O.O.O=S(=O)([O-])[O-].[Co+2]`, the Potency is reported as “inactive”.
In the case of `N#Cc1sc2c(=O)c3ccccc3c(=O)c=2sc1C#N`, the Potency is reported as 6.86 µM (active).
With `[Cl][Hg][c]1ccccc1` the Potency was 5.45 µM (active).
With `BrCC(Br)(Br)Br` the Potency was “inactive”.
For `CC(C)c1c(CN(C)C(C)Cc2ccccc2)n(C)n(-c2ccccc2)c1=O` (stereo not given), the Potency was “inactive”.
With `CC(C)=CC1C(C(=O)OC(C#N)c2cccc(Oc3ccccc3)c2)C1(C)C` (stereo not given) the Potency was “inactive”.
With `COc1nc(C)nc(NC(=O)NS(=O)(=O)c2ccccc2Cl)n1` the Potency was “inactive”.
In the case of `CNC(C)(C)Cc1ccccc1`, the Potency is reported as “inactive”.
For `CC(=O)[O][Sn]([c]1ccccc1)([c]1ccccc1)[c]1ccccc1`, the Potency was 0.77 µM (active).
In the case of `CN/C(=N\[N+](=O)[O-])NCc1cnc(Cl)s1`, the Potency is reported as “inactive”.
In the case of `O=[N+]([O-])c1cccc2cccc([N+](=O)[O-])c12`, the Potency is reported as “inactive”.
In the case of `CC(=O)O.CC(=O)O.CC(=O)O.CC(=O)O.CC(=O)O.CC(=O)O.CC(=O)O.O.O.[Cr].[Cr].[Cr]`, the Potency is reported as “inactive”.
In the case of `COc1cnc(OC)n2nc(NS(=O)(=O)c3c(OCC(F)F)cccc3C(F)(F)F)nc12`, the Potency is reported as “inactive”.
In the case of `CC(C)(C)c1ccc(OP(=O)(Oc2ccccc2)Oc2ccccc2)cc1`, the Potency is reported as “inactive”.
For `C[C@H]1[C@H](c2ccc(Cl)cc2)SC(=O)N1C(=O)NC1CCCCC1`, the Potency was “inactive”.

— PubChem BioAssay (Tox21)
Potency is read from the fitted curve at half-maximal effect.
